# The campaign covered roughly 360,000 compounds. About 25,000 (6.9%) were called active. Inconclusive results (about 9%) are left out. The call rests on the fitted dose curve; in most records, active means well fitted inhibition curve with a large enough effect; inconclusive means small, poorly fitted or top-dose-only effect; inactive means flat fitted curve, though single readings scatter. The entries come from a sample that favours actives as a whole.
# Target: Luciferin 4-monooxygenase (Photinus pyralis) (UniProt P08659)
# Experiment: qHTS profiling assay for firefly luciferase inhibitor/activator using purifed enzyme and Km concentrations of substrates (counterscreen for miR-21 project); further: nearly all actives have a fitted effect of over 55% in size;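 on activity change, negative = inhibition: plate controls were vehicle for no effect and reference inhibitor for full effect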
# Settings: purified FLuc, luminescence inhibition; series mostly up to 57.5 µM; activity change, negative = inhibition: at the top concentration
# Outline: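 Purified P. pyralis luciferase, 10 nM final, with Km-level 10 uM D-luciferin and 10 uM ATP in 50 mM Tris acetate pH 7.5, 10 mM Mg acetate, 0.01% Tween-20, 0.05% BSA; 6-point qHTS titration about 60 µM downward; luminescence read.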
# Potency means the concentration at half of the fitted maximal effect.
# Chain of Luciferin 4-monooxygenase (Photinus pyralis) (P08659 whole entry, looked up): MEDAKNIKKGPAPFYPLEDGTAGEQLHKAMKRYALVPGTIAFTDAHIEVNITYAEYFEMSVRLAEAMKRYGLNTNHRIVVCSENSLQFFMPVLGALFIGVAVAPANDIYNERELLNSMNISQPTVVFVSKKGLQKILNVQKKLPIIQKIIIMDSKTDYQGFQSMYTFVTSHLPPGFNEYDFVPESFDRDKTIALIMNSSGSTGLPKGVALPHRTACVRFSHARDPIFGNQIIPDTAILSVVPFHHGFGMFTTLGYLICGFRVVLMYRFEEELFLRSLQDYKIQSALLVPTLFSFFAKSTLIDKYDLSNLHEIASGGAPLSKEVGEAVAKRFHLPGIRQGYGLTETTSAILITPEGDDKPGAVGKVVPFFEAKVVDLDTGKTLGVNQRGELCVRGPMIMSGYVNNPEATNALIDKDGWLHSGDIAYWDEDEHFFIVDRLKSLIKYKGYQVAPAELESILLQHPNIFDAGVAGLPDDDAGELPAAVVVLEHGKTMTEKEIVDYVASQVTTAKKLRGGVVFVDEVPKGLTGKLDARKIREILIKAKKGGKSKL
Compound,"activity change, negative = inhibition",Potency
Cc1cc(C)c2oc(C(=O)Nc3ccc(S(=O)(=O)N4CCCCCC4)cc3)cc(=O)c2c1,-2.56% (inactive),
O=C(NNC(=O)c1ccc(-n2cncn2)c([N+](=O)[O-])c1)c1ccccc1,-7.75% (inactive),
CCOc1ccc(NC(=O)c2c(NCc3cccc(OC)c3OC)sc3c2CCC3)cc1,2.55% (inactive),
Cc1ccc(Cl)cc1N1CCN(C(=O)c2cccn3c(=O)c4cc(Cl)ccc4nc23)CC1,-2.45% (inactive),
C[C@@H](NC(=O)c1nc[nH]c1C(=O)N1CCN(C(=O)OC(C)(C)C)CC1)c1ccccc1,6.17% (inactive),
COc1ccc(NC(=O)ON=C2c3ccccc3-c3ccccc32)cc1,,21.3 µM (active)
CCOC(=O)Cc1csc(SCC(=O)Nc2ccc(C)cc2F)n1,2.01% (inactive),
O=C(Nc1ncccc1O)c1ccc(S(=O)(=O)N2CCCC2)cc1,-1.32% (inactive),
COCCCNC(=O)c1c(NC(=O)c2cc(=O)c3cc(C)c(C)cc3o2)sc2c1CCCC2,0.689% (inactive),
COc1ccccc1NC(=O)c1ccc(C)s1,,13.5 µM (active)
CCOc1ccc(NC(=O)CC(Cc2ccc(Cl)cc2)C(=O)O)cc1 (stereo unspecified),6.23% (inactive),
Cc1cccc(C)c1NC(=O)COC(=O)c1c(C)nn(-c2ccccc2)c1C,-19% (inactive),
Cc1ccc(-n2nnnc2CNC(=O)c2ccccc2C)cc1C,-1.73% (inactive),
Cc1nn(-c2nc(-c3ccccc3)cc(C(F)(F)F)n2)c(C)c1Cl,-10.5% (inactive),
O=C(Nc1ncccc1O)c1ccc(S(=O)(=O)N2CCCCCC2)cc1,-4.16% (inactive),
CC(C)c1ccc(-c2nn[nH]n2)cc1,,6.01 µM (active)
COc1ccccc1NC(=O)C1=C(C)Nc2ncnn2C1c1sccc1C (stereo unspecified),2.3% (inactive),
O=C(Nc1ccc(-c2ccc3nncn3n2)cc1)C1CCCCC1,,26.9 µM (active)
COC(=O)C1=C(C)NC(=O)/C1=C/c1ccc(CNS(=O)(=O)c2ccc(C)cc2)o1,2.37% (inactive),
CC(C)CNC(=O)C(=O)NCc1ccccc1,0.285% (inactive),
CN1C(=O)c2[nH]nc(-c3ccc(F)cc3)c2C1c1ccccn1 (stereo unspecified),-3.01% (inactive),
CC1CCN(S(=O)(=O)c2ccc3c(ccn3CCC(=O)NCc3ccc(N(C)C)cc3)c2)CC1,-2.72% (inactive),

Compound,"activity change, negative = inhibition",Potency
CN1OC(COC(=O)c2ccc(Cl)cc2)CC1c1ccccc1 (stereo unspecified),,19 µM (active)
CCc1cccc(C)c1NC(=O)COC(=O)CC1CCCC1,0.287% (inactive),
O=C(CSc1nnc(-c2ccccc2O)o1)NC1CCCCC1,1.37% (inactive),
COCCN(Cc1ccccc1)C(=O)Cc1ccc(S(=O)(=O)N2CCOCC2)s1,-2.29% (inactive),
CCCCN=C1C([N+](=O)[O-])=CC=C2C1=NC1(CCCCC1)N2O,-11% (inactive),
CN(CC(=O)Nc1ccc(F)c(F)c1F)C(=O)Cn1cnc2c1c(=O)n(C)c(=O)n2C,2% (inactive),
COc1cccc(CC(=O)Nc2ccc(-c3csc(C)n3)cc2)c1,,16.9 µM (active)
COc1cccc(CNC(=O)CCc2nc(-c3ccc(C)cc3)no2)c1,1.48% (inactive),
O=C(Cn1c(=O)n(-c2ccc(F)cc2)c(=O)c2sccc21)Nc1cccc(C(F)(F)F)c1,-6.93% (inactive),
O=C1/C(=C/c2ccc(F)cc2)SC(=S)N1CCCC(=O)N1CCCCC1CCO (stereo unspecified),-5.92% (inactive),
COc1ccccc1C(=O)NCCC(=O)N(C)Cc1cccnc1,-1.3% (inactive),
CC(C)(C)NC(=O)NC(=O)COC(=O)CCC1CCCCC1,2.91% (inactive),
CCOC(=O)c1c(S(=O)(=O)N2CCC(C(=O)NCc3ccccc3OC)CC2)c(C)n(C)c1C,2.97% (inactive),
CCOC(=O)C1=C(c2ccccc2)N=C2SCC(=O)N2C1c1ccc(O)c(OC)c1 (stereo unspecified),-1.7% (inactive),
Cc1ccccc1OCC(=O)Nc1c(C(=O)Nc2ccccc2F)oc2ccccc12,0.53% (inactive),
CCCCN(Cc1ccccc1)C(=O)C1CCN(Cc2sccc2C)CC1,-2.08% (inactive),
O=C(Cn1ncc2c3ccccc3n(Cc3ccccc3)c2c1=O)NCCCN1CCOCC1,1.27% (inactive),
CCCCn1c(N)c(N(CCC(C)C)C(=O)COC(=O)c2cccnc2OCC)c(=O)[nH]c1=O,-0.738% (inactive),
O=C(CN1C(=O)NC2(CCCCCC2)C1=O)NCc1cccs1,-3.93% (inactive),
Cc1cc(Cl)c2oc(C(=O)N3CCC(O)(c4ccccc4)CC3)c(C)c2c1,1.22% (inactive),
COc1ccc(N2CCN(C(=O)CSc3nnc4ncccn34)CC2)cc1,2.29% (inactive),
CN(Cc1cc2cc(F)ccc2[nH]1)Cc1nc(-c2cnccn2)no1,1.36% (inactive),

Compound,"activity change, negative = inhibition",Potency
Cc1ccc2c(c1)N(C(=O)Nc1ccc(Br)cc1F)CCO2,0.456% (inactive),
CCCCCCCCCCCCCCCC(=O)OC/C=C(C)/C=C/C=C(C)/C=C/C1=C(C)CCCC1(C)C,-0.543% (inactive),
CCOc1ccc(NC(=O)Cn2c(C)ccc(C#N)c2=O)cc1,-4.3% (inactive),
Cc1ccc(-c2nnc(SCC(=O)NCc3ccccc3)nc2-c2ccc(C)cc2)cc1,-9.65% (inactive),
Cc1ccc(C)c2sc(NC(=O)c3ccc(S(=O)(=O)N4CCCC4)cc3)nc12,-4.28% (inactive),
CC(C)c1ccc(/C=C/C(=O)NCCCN2CCOCC2)cc1,,21.3 µM (active)
Cc1ccc2oc3c(c(=O)c2c1)C(c1ccc([N+](=O)[O-])cc1)N(CCCN1CCOCC1)C3=O (stereo unspecified),-5.94% (inactive),
C#CC(C)(CC)NC(=O)Cn1nnc(-c2ccc(OCc3c(F)cccc3Cl)cc2)n1 (stereo unspecified),-16.2% (inactive),
COc1ccc(Cc2nc3ccc(C(=O)NCc4ccccc4Cl)cc3o2)cc1,-11% (inactive),
CC(=O)c1sc(NC(=O)C2=NN(c3ccccc3)C(=O)CC2)nc1C,-8.27% (inactive),
O=C(CN(c1ccccc1)S(=O)(=O)c1ccc(Cl)cc1)Nc1ccccc1C(=O)N1CCCC1,-0.092% (inactive),
Cc1cc2nc(-c3ccc(NC(=O)c4cccnc4)cc3)oc2cc1C,,6.75 µM (active)
COc1cccc(C(=O)OCc2cc(=O)oc3c(C)c(C)ccc23)c1OC,,16.9 µM (active)
COc1ccc(NC(=O)C/C(C)=N/NC(=O)c2cnccn2)cc1Cl,0.369% (inactive),
c1ccc(-c2cc(-c3ccccc3)[nH]n2)cc1,,7.57 µM (active)
COc1cccc(/C(C)=N/Nc2ncc(Cl)cc2Cl)c1,,19 µM (active)
Cc1cccc(N2CCN(S(=O)(=O)c3ccc4[nH]c5c(c4c3)CCCCC5)CC2)c1C,-0.0208% (inactive),
Cc1ccc(CSc2nc3[nH]ncc3c(=O)[nH]2)cc1,,13.5 µM (active)
CCc1nn(CC(=O)N2CCN(c3cccc(C(F)(F)F)c3)CC2)c(=O)c2cc3occc3n12,-1.64% (inactive),
CC(C(=O)N(C)CC(=O)Nc1ccccc1C(F)(F)F)N1C(=O)c2ccccc2C1=O (stereo unspecified),-1.6% (inactive),
O=C(Nc1ccccc1F)c1ccc2c(c1)OCO2,,19 µM (active)
O=C(Nc1ccc(S(=O)(=O)N2CCc3ccccc3C2)cc1)c1ccccc1,0.419% (inactive),

Compound,"activity change, negative = inhibition",Potency
Cc1ccc(NC(=O)NC2CCCCC2)cc1S(=O)(=O)N1CCOCC1,-17% (inactive),
Cc1nnc2n1N=C(c1ccc3c(c1)NC(=O)CO3)CS2,-2.33% (inactive),
CCOc1c(Br)cc(/C=C2\C(=O)N(CCC#N)N=C2C)cc1OC,-14.2% (inactive),
CCNC(=S)NNC(=O)c1ccc2ncccc2c1,-6.07% (inactive),
CN1C(=O)/C(=C/c2ccc(C(=O)NC3CCCC3)cc2)Oc2ccccc21,-12.8% (inactive),
O=C(N/N=C/c1ccc(Cl)c(Cl)c1)c1ccc2nc[nH]c2c1,,13.5 µM (active)
COc1ccc(/C=N/NC(=O)c2ccc(Cl)cc2)cc1COC(C)=O,-13.1% (inactive),
CCN(C(=O)CSc1ncnc2sccc12)c1c(N)n(Cc2ccccc2)c(=O)[nH]c1=O,6.9% (inactive),
CC(NC(=O)c1cc(Sc2ccc(F)cc2F)nc2ccccc12)c1ccccc1 (stereo unspecified),4.18% (inactive),
CCN(CC)c1ccc(/C=N/NC(=O)CNC(=O)c2cccs2)cc1,,23.9 µM (active)
O=C(Nc1nsc(-c2ccccc2)n1)c1ccncc1,,19 µM (active)
CCN(CC(=O)Nc1ccc(OC)cc1)C(=O)CSCc1ccc(C)cc1,-1.05% (inactive),
CN(C)S(=O)(=O)c1cccc(NC(=O)COc2ccc3ccccc3c2)c1,,6.01 µM (active)
O=C(COc1ccccc1F)OCc1cc(=O)n2nc(C3CCCCC3)sc2n1,-13.9% (inactive),
CC1CCN(C(=O)c2ccc(CSc3ccc(Cl)cc3)cc2)CC1,-1.34% (inactive),
COc1ccc2[nH]cc(CCN3C(=O)c4ccc(C(=O)O)cc4C3=O)c2c1,,21.3 µM (active)
CCOC(=O)C1CCCN(C(=O)c2ccc3c(c2)sc2nc(-c4ccc(CC)cc4)cn23)C1 (stereo unspecified),-6.78% (inactive),
COC(=O)c1cc(NC(=O)c2nn(C)c(=O)c3ccccc23)cc(C(=O)OC)c1,3.92% (inactive),
O=C(Nc1ccnc(-c2ccncc2)n1)c1cccs1,-1.5% (inactive),
Cc1c(Cl)cccc1NC(=O)C1CCCN(C(=O)c2cnn(-c3ccccc3)c2-n2cccc2)C1 (stereo unspecified),-17.5% (inactive),
CCC(=O)N1CCc2cc(S(=O)(=O)NC(Cc3ccccc3)C(=O)NCc3ccc(C)cc3)ccc21 (stereo unspecified),-1.03% (inactive),
O=C(O)c1ccc2c(=O)n3c(nc2c1)/C(=C/c1ccc(Cl)c([N+](=O)[O-])c1)CC3,0.928% (inactive),

Compound,"activity change, negative = inhibition",Potency
Oc1ccc(Br)cc1/C=N/Nc1ccccn1,,8.49 µM (active)
O=C(Nc1ccon1)c1nc[nH]c1C(=O)NCc1ccccc1,3.38% (inactive),
COc1cccc(C(=O)NNC(=O)/C=C/c2ccccc2)c1,0.538% (inactive),
Cc1cccc(C(=O)Nc2ccc(-c3nc4ncccc4o3)cc2C)c1,-1.32% (inactive),
Cc1ccc2c(c1)N(CC(=O)N1CCOCC1)C(=O)CO2,2.75% (inactive),
Cc1ccc(CN2CCCOCCS2(=O)=O)cc1,-0.0995% (inactive),
O=C(Cn1cnc2c(oc3ccccc32)c1=O)Nc1ccc(OC(F)(F)F)cc1,1.89% (inactive),
O=C(NCc1ccc(Cl)c(Cl)c1)c1cccnc1,3.25% (inactive),
CN(C)S(=O)(=O)N1CCC(Oc2cccc(C(=O)NCCCC3CCCC3)c2)CC1,,16.9 µM (active)
O=C1CCC(C(=O)N2CCN(c3ccccc3Cl)CC2)CN1CC1CCCCC1 (stereo unspecified),-1.63% (inactive),
CCc1nnc(NC(=O)Cc2cccs2)s1,-1.84% (inactive),
CCN(CC)S(=O)(=O)c1ccc2c(c1)c(=O)c(C(=O)N1CCN(c3cccc(Cl)c3)CC1)cn2C,-3.84% (inactive),
COc1ccc(C)cc1NC(=O)c1ccc(-c2ccc(C(C)=O)cc2)o1,-11.1% (inactive),
CCc1nc2ccccc2c(C(=O)OC2CCCCC2=O)c1C (stereo unspecified),-1.89% (inactive),
CCOc1ccccc1NC(=O)Cn1ncc2ccc([N+](=O)[O-])cc21,-1.68% (inactive),
Fc1ccc(CN2CCc3nc(Nc4ccccc4)ncc3C2)cc1F,-10.5% (inactive),
CCOc1ccccc1C(=O)NCc1ccc2c(c1)CCN2C(=O)c1ccc(F)cc1,-15% (inactive),
S=C(NCc1ccco1)Nc1ccc2c(c1)OCCO2,,15.1 µM (active)

# — PubChem BioAssay AID588342 (National Center for Advancing Translational Sciences (NCATS), 2011)
